From PubChem BioAssay (NCATS)
Results filed as inconclusive are left out. Values without a mark were called inactive. Active and inactive are the calls of the source. Calls follow the shape of the dose curve; as a rule, active = well fitted inhibition curve with a large enough effect; inconclusive = small, poorly fitted or top-dose-only effect; inactive = no such curve, though single readings can be large or run the other way.

These compounds were tested on Zika virus NS2B-NS3 protease (linked construct) (assay: Primary screen NINDS Rhodamine qHTS for Zika virus inhibitors (AID 1347160; also: nearly all actives have a fitted effect of over 55% in size)). Settings: purified NS2B-NS3 protease, Rhodamine110 substrate fluorescence; series mostly up to 57.1 µM; activity change, negative = inhibition: at the top concentration.
How it was run: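 Enzyme (25 nM, linked NS2B-NS3) was preincubated 15 min with compound in 10 mM Tris-HCl pH 8.0, 0.01% Tween 20. Rhodamine110 substrate (1.5 microM) was then added and fluorescence read at start and after 15 min.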
% is scaled to controls: 0 for no effect and ±100 for the full control effect; potency is read from the fitted curve at half-maximal effect.

Structure (SMILES) | activity change, negative = inhibition | outcome | Potency
CC1CCC2(O1)C(C)(C)CC(O[C@@H]1O[C@H](CO[C@@H]3OC[C@](O)(CO)[C@H]3O)[C@@H](O)[C@H](O)[C@H]1O)CC2(C)O (stereo not given in full) | -26.5% [at 33.1 µM] |  | 
COc1ccc(C[C@H](N)C(=O)N[C@H]2[C@@H](O)[C@H](n3cnc4c(N(C)C)ncnc43)O[C@@H]2CO)cc1 |  | inactive | 
COC(=O)C1C(c2ccc(O)cc2)C(C(=O)OC)C1c1ccc(O)cc1 (stereo not given) | -19.8% [at 33.1 µM] |  | 
C[C@@H]1O[C@@H](O[C@H]2[C@H](O[C@H]3[C@H](O[C@H]4CC[C@@]5(CO)C(CC[C@]6(C)C5CC=C5C7CC(C)(C)C[C@@H](O)[C@]7(C)CC[C@]56C)C4(C)C)O[C@H](C(=O)O)[C@@H](O)[C@@H]3O)OC[C@@H](O)[C@@H]2O)[C@H](O)[C@H](O)[C@H]1O (stereo not given in full) | -8.64% [at 15.1 µM] |  | 
C=C1CCC2C(OC(=O)C2(O)COC(C)=O)C2C(=C)C(O)CC12 (stereo not given) | -5.88% [at 33.1 µM] |  | 
C=C1CCC2[C@@](C)(C=O)CCC[C@]2(C)[C@H]1CC/C(C)=C/CO (stereo not given in full) | -5.18% |  | 
CN[C@@H]1[C@@H](O)[C@@H](O[C@@H]2[C@@H](O)[C@H](O[C@H]3O[C@H](CN)[C@@H](O)[C@H](O)[C@H]3O)[C@@H](N)C[C@H]2NC(=O)[C@@H](O)CN)OC[C@]1(C)O |  | inactive | 
C[C@]12C=CC(=O)C=C1CC[C@@H]1[C@@H]2[C@@H](O)C[C@@]2(C)[C@H]1CC[C@]2(O)C(=O)COC(=O)CCC(=O)O | 16.3% |  | 
COC(=O)C[C@@H]1C(C(=O)O)=CO[C@@H](O[C@@H]2O[C@H](CO)[C@@H](O)[C@H](O)[C@H]2O)/C1=C\COC(=O)/C=C\c1ccccc1 |  | inactive [at 33.1 µM] | 
O=C(/C=C/c1ccc(O)cc1)OCC1=C[C@@H](O)[C@@H]2C=CO[C@@H](O[C@@H]3O[C@H](CO)[C@@H](O)[C@H](O)[C@H]3O)[C@H]12 | -21.2% [at 33.1 µM] |  | 
c1ccc(Nc2nc3c(s2)CCCc2[nH]ncc2-3)nc1 | 8.9% |  | 
COc1cc(/C=C/C(=O)OC2CC(C)=C(C(=O)O)/C2=C/CO[C@@H]2O[C@H](CO)[C@@H](O)[C@H](O)[C@H]2O)ccc1O (stereo not given in full) | -26% [at 33.1 µM] |  | 
CC(C)C1=CC2=CCC3[C@](C)(CCC[C@@]3(C)C(=O)O)C2CC1=O (stereo not given in full) | -12.3% [at 33.1 µM] |  | 
O=C(O)CCc1cccc(O[C@@H]2O[C@H](CO)[C@@H](O)[C@H](O)[C@H]2O)c1O |  | inactive [at 33.1 µM] | 
C[C@@H]1O[C@@H](O[C@H]2[C@H](O[C@H]3[C@H](O[C@H]4CC[C@@]5(C)C(CC[C@]6(C)C5CC=C5[C@@H]7CC(C)(C(=O)O)C[C@@H](O)[C@]7(C)CC[C@]56C)[C@@]4(C)CO)O[C@H](C(=O)O)[C@@H](O)[C@@H]3O)O[C@H](CO)[C@H](O)[C@@H]2O)[C@H](O)[C@H](O)[C@H]1O (stereo not given in full) | -7.56% [at 15.1 µM] |  | 
CC(=O)OC[C@]1(O)[C@H]2[C@H](OC(=O)CC(C)C)OC=C(CO[C@@H]3O[C@H](CO)[C@@H](O)[C@H](O)[C@H]3O)[C@H]2C[C@@H]1O | -18.6% [at 33.1 µM] |  | 
COc1c(C)c(C(=O)c2ccc(N)c(C(=O)O)c2)n2ccccc12 | -3.48% |  | 
O=C(O)C[C@H]1CCC(=O)[C@@H]1C/C=C\CCOC1OC(CO)C(O)C(O)C1O (stereo not given in full) | -2.13% [at 33.1 µM] |  | 
C#C[C@]1(O)CC[C@H]2[C@@H]3CCC4=C/C(=N/O)CC[C@@H]4[C@H]3CC[C@@]21CC |  | inactive; activator | 
CC1(C)O[C@@]2(C)CC[C@@H]1C[C@@H]2OC1OC(CO)C(O)C(O)C1O (stereo not given in full) |  |  | 11.2 µM (active)
C[C@@H]1O[C@@H](O[C@H]2[C@H](OC(=O)[C@]34CCC(C)(C)C[C@H]3C3=CCC5[C@@]6(C)C[C@H](O)[C@H](O[C@@H]7O[C@H](CO)[C@@H](O[C@@H]8O[C@H](CO)[C@@H](O)[C@H](O)[C@H]8O)[C@H](O)[C@H]7O)[C@@](C)(CO)C6[C@H](O)C[C@@]5(C)[C@]3(C)C[C@H]4O)OC[C@H](O)[C@@H]2O)[C@H](O)[C@H](O)[C@H]1O[C@@H]1OC[C@@H](O)[C@H](O[C@@H]2OC[C@](O)(CO)[C@H]2O)[C@H]1O (stereo not given in full) | -19.4% [at 10.7 µM] |  | 
CC[C@@H](c1ccc(F)c(F)c1)n1c(C(=O)OC)c(-c2ccno2)[nH]c1=S | -23.8% |  | 
COC(=O)C1C(CC(C)=O)C=CC(O)C12Oc1cc(C)cc(O)c1C2=O (stereo not given) |  | inactive [at 33.1 µM] | 
CC(=O)OC[C@@]12[C@@H](OC(C)=O)C[C@@H](C)[C@](C)([C@@H]3C[C@H]4C=CO[C@H]4O3)[C@H]1CCC[C@]21CO1 | -0.48% [at 33.1 µM] |  | 
CC(C)C(=O)O[C@@H]1[C@@H](O)[C@@H](O[C@H]2O[C@H](CO)[C@@H](O)[C@H](O)[C@H]2O)O[C@H](CO)[C@H]1O | -8.92% [at 33.1 µM] |  | 
